mHTT CaM bind – inhibitors of human mutant huntingtin-calmodulin interaction. P42858. AlphaScreen His-mHTT/GST-CaM binding, luminescence. inhibition, % at 15 µM. 190,000 tested, 3.6% active;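 also: 0% = both proteins with DMSO and 100% = one protein alone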
Target sequence (P42858 whole entry, looked up, stated change not applied): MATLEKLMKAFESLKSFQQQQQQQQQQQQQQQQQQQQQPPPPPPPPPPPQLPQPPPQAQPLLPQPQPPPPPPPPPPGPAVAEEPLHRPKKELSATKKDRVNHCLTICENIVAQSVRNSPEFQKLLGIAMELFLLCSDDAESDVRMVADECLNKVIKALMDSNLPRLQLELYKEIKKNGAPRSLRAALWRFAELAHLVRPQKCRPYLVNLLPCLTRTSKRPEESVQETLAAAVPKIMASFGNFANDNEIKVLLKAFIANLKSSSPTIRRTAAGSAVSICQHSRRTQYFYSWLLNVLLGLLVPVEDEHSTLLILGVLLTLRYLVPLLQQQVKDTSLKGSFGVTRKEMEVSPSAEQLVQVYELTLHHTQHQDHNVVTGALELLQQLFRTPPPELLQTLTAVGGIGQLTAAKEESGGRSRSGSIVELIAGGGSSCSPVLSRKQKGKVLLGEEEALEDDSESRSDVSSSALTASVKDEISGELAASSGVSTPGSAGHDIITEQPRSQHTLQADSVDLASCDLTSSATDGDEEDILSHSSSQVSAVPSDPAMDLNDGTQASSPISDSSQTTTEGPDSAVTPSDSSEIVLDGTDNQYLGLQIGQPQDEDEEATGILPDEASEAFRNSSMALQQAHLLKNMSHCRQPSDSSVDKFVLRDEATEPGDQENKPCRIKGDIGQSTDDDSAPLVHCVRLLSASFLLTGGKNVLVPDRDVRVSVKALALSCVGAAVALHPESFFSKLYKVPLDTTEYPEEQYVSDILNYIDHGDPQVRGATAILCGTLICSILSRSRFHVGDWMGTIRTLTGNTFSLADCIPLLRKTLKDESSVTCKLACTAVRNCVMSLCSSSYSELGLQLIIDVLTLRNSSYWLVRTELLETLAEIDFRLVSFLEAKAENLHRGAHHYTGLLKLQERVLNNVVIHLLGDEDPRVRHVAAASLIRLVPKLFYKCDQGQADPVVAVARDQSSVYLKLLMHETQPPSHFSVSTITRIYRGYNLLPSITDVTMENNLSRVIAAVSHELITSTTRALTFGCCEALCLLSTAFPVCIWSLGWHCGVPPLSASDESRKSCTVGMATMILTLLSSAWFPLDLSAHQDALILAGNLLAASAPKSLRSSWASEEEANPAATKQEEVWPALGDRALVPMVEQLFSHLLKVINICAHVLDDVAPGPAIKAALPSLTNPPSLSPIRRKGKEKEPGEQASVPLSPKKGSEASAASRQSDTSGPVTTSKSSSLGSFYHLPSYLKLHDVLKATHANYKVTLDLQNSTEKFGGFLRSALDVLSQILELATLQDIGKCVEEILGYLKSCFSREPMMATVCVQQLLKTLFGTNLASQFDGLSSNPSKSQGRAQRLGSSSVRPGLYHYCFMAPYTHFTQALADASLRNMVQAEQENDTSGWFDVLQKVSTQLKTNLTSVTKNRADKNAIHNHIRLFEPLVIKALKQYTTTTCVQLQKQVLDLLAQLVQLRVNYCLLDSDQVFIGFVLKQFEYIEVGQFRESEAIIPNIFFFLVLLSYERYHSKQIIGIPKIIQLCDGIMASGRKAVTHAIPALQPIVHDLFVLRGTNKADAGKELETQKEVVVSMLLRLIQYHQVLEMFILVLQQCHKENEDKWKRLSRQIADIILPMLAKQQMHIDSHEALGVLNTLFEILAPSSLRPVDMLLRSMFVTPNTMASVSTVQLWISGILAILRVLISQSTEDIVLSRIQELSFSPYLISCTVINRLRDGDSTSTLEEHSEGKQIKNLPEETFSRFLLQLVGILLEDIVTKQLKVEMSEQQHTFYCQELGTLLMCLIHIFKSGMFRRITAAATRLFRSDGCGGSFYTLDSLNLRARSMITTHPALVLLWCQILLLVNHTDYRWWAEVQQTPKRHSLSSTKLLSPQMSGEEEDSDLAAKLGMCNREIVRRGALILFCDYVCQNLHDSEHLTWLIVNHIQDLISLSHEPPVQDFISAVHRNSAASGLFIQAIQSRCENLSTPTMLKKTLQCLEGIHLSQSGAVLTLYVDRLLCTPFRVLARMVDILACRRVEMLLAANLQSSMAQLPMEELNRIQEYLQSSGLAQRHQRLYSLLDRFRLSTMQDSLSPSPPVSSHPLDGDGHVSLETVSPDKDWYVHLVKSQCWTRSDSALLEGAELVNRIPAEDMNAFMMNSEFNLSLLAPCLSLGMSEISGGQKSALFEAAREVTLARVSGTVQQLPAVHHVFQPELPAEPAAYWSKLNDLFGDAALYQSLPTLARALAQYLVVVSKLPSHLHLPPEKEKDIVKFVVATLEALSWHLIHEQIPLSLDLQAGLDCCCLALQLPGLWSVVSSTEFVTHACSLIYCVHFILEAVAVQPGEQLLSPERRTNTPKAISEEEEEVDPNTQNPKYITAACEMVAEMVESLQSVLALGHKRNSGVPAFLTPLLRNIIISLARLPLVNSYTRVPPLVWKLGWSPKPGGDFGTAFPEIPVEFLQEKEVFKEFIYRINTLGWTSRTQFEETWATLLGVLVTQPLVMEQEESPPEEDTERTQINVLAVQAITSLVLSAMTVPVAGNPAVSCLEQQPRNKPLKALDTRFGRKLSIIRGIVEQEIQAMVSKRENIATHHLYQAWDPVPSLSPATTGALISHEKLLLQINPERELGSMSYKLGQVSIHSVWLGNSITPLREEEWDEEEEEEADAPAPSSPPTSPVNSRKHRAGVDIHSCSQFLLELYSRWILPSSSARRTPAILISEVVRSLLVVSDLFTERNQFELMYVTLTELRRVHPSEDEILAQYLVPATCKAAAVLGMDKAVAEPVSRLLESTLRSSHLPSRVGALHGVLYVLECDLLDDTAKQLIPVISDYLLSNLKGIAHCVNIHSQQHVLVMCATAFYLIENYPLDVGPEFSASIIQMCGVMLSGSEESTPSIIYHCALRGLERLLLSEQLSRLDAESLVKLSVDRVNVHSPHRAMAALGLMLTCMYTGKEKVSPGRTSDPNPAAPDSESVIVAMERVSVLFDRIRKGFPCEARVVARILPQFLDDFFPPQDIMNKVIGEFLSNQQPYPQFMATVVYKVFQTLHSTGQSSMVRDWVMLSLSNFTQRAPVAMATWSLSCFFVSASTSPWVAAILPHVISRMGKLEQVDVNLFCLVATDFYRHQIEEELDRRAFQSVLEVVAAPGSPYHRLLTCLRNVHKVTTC
Pf apPOL inh – Pf-apPOL DNA polymerase inhibition; 210,000 tested, 0.25% active; Recombinant Pf-apPOL, molecular beacon fluorescence, 1.5 h; inhibition, % at 10 µM; AID 1794808
The depositor's hits bear a star; ! = a repeat was not active. Shown is part of a subset that was picked to be rich in hits. Rule as the data show it: active = inhibition above about 50%; inactive = the rest.

What do the screens show for `N#CC1=C(N)C(C#N)(C#N)C(c2cc(Br)cs2)C2CCCC=C12` (stereo unspecified)?
mHTT CaM bind: 32.8

What do the screens show for `Cc1cccc(N2C(=O)CSC23CCN(C(=O)CCCl)CC3)c1`?
mHTT CaM bind: -7.9; Pf apPOL inh: 3.3

How did CCn1c(=N)c(C(=O)NC(C)c2ccccc2)cc2c(=O)n3cccc(C)c3nc21 (stereo unspecified) do in these assays?
mHTT CaM bind: 0.0; Pf apPOL inh: -5.9

Results for COc1cccc(C(=O)N2CCCn3nc(-c4ccc(C)cc4)cc3C2)c1OC ?
mHTT CaM bind: 39.8; Pf apPOL inh: -14.5

Results for O=C(c1cccnc1)N1CCC(c2nc(-c3ccc(F)cc3)n[nH]2)CC1 ?
mHTT CaM bind: -4.4; Pf apPOL inh: -2.7

Results for CN(C)CC(O)Cn1c2ccc(Cl)cc2c2cc(Cl)ccc21 (stereo unspecified) ?
mHTT CaM bind: 60.1*; Pf apPOL inh: 26.1

Results for COc1cccc2c1OC1(CCC(C)CC1)N1N=C(c3cccs3)CC21 (stereo unspecified) ?
mHTT CaM bind: 36.0; Pf apPOL inh: -15.2

How did Nc1nonc1-n1nnc(C(=O)O)c1CN1CCOCC1 do in these assays?
mHTT CaM bind: 3.0; Pf apPOL inh: -4.9

Results for Cc1cc2[nH]c(C(=O)Nc3cc(F)ccc3F)c(CN3CCCC3)c2s1 ?
mHTT CaM bind: 1.8; Pf apPOL inh: 0.2

Results for CC(C)CN1CCn2cc(C(=O)NCc3ccc(C(F)(F)F)cc3)nc2C1 ?
mHTT CaM bind: 22.6; Pf apPOL inh: -10.6

How did CCCCN(CC)S(=O)(=O)c1ccc(C(=O)Nc2nnc(-c3ccccc3OC)o2)cc1 do in these assays?
mHTT CaM bind: 52.0*; Pf apPOL inh: -7.0

How did COc1cc([N+](=O)[O-])cc(C=Nc2cc(C(C)(C)C)cc(Cl)c2O)c1O do in these assays?
mHTT CaM bind: 10.0; Pf apPOL inh: -1.7

How did COc1cc2c(cc1OC)C(c1ccc(Cl)cc1)OC1=C2C(=O)c2ccccc21 (stereo unspecified) do in these assays?
mHTT CaM bind: 68.0*!; Pf apPOL inh: -1.0

Results for CC(C)CNC(=O)C1CCN(c2ccc3ccccc3c2)C1=O (stereo unspecified) ?
mHTT CaM bind: 1.4; Pf apPOL inh: -2.6

Results for Cc1ccc(-c2ncc(C(=O)N3CCCC3)c(N3CCCCC3)n2)cc1 ?
mHTT CaM bind: 22.1; Pf apPOL inh: -6.1

What do the screens show for `O=C(c1cc(-c2ccc(F)cc2)n[nH]1)N1CCN(c2ccc(-c3ccccn3)nn2)CC1`?
mHTT CaM bind: 100.1*; Pf apPOL inh: 1.4

Results for COC(=O)c1cc(Nc2cccc(F)c2)c2cccc(F)c2n1 ?
mHTT CaM bind: -7.1; Pf apPOL inh: 0.9

Results for O=[N+]([O-])c1cc2c(cc1C1NN=C(c3ccccc3)S1)OCO2 (stereo unspecified) ?
mHTT CaM bind: 52.3*; Pf apPOL inh: -9.2

Results for Cc1cc(C2CCCN2Cc2ccc(OC(C)C)cc2)no1 (stereo unspecified) ?
mHTT CaM bind: -7.4; Pf apPOL inh: -1.1

How did COC(=O)C1CN(CCc2ccccc2)CCS(=O)(=O)N1Cc1ccc(Cl)cc1 (stereo unspecified) do in these assays?
mHTT CaM bind: 71.1*; Pf apPOL inh: -4.0

What do the screens show for `COc1ccc(C(=O)Nc2ccccc2C(C)C)cc1`?
mHTT CaM bind: -0.9; Pf apPOL inh: -3.9

What do the screens show for `O=C(c1ccc(-c2cncnc2)nc1)N1CCCCCC1`?
mHTT CaM bind: -6.1; Pf apPOL inh: -1.1

What do the screens show for `O=C(O)c1ccc(N2N=C(C(F)(F)F)/C(=C/c3ccc(-c4ccccc4[N+](=O)[O-])o3)C2=O)cc1`?
mHTT CaM bind: 50.0*; Pf apPOL inh: 1.5

How did O=C1[C@H](Cc2ccccc2)NCCCC[C@H](c2ccco2)N1Cc1ccccc1 do in these assays?
mHTT CaM bind: 92.6*; Pf apPOL inh: 1.9

What do the screens show for `O=C(CC(=O)c1ccccn1)c1ccccn1`?
Pf apPOL inh: -14.3

What do the screens show for `Cc1ccc(S(=O)(=O)Nc2nc(-c3ccccc3)c(-c3ccccc3)o2)cc1`?
mHTT CaM bind: 50.0*; Pf apPOL inh: -6.5

How did N=C1NC(=O)/C(=C/c2ccccc2Br)S1 do in these assays?
mHTT CaM bind: -5.0; Pf apPOL inh: -3.5

Results for CCn1c(N2CCC(C(=O)NCc3ccc(OC)cc3)CC2)cc(=O)n(C)c1=O ?
mHTT CaM bind: 57.4*; Pf apPOL inh: -6.5

How did O=C1CC(c2ccccc2)CC2=C1C(c1ccc(F)cc1)Nc1ccccc1N2 (stereo unspecified) do in these assays?
mHTT CaM bind: 11.0; Pf apPOL inh: -13.1

What do the screens show for `Cc1nc2c(C(=O)NCc3ccco3)cnn2c(C)c1Cc1cccc(Br)c1`?
mHTT CaM bind: 51.0*; Pf apPOL inh: -6.6

How did CCOc1ccc(C2OC(=O)Cc3cc(OCC)c(OCC)cc32)cc1OCC (stereo unspecified) do in these assays?
mHTT CaM bind: 7.0; Pf apPOL inh: -0.3

What do the screens show for `COCCn1cc2c3c(cccc31)CN(C(=O)c1cccc(Cl)c1)CC2`?
mHTT CaM bind: 64.5*; Pf apPOL inh: -3.4

What do the screens show for `Cc1ccc(-c2csc(/C(C#N)=C/c3cccc(O)c3)n2)cc1`?
mHTT CaM bind: 97.1*; Pf apPOL inh: -3.8

Results for Cc1ccc(C(c2ccc(C)o2)c2cc3c(cc2[N+](=O)[O-])OCCO3)o1 ?
mHTT CaM bind: 56.0*; Pf apPOL inh: -6.0

What do the screens show for `Cn1nc(COCc2ccccc2)c2c1CCN(C(=O)COc1ccccc1)C2`?
mHTT CaM bind: -4.0; Pf apPOL inh: -11.6

Results for CC1(C(=O)NCc2ccc(F)cc2)CCCN(S(=O)(=O)c2ccc(F)c(Cl)c2)C1 (stereo unspecified) ?
mHTT CaM bind: 94.7*; Pf apPOL inh: 0.3

What do the screens show for `Cc1ccc(-n2ccnc(NC(=O)c3cccc(F)c3)c2=O)cc1C`?
mHTT CaM bind: 12.2; Pf apPOL inh: -1.4

How did O=C(O)c1cccc2c1NC(c1ccc(Br)cc1)C1CC=CC21 (stereo unspecified) do in these assays?
mHTT CaM bind: 66.0*; Pf apPOL inh: -2.1

Results for COc1cc([N+](=O)[O-])ccc1NC(=O)COc1ccc(Cl)c(C)c1 ?
mHTT CaM bind: -4.2; Pf apPOL inh: 5.4

What do the screens show for `CC(=O)NC1C(OCC2OC3OC4(CCCCC4)OC3C3OC4(CCCCC4)OC23)OC(COC(C)=O)C(OC(C)=O)C1OC(C)=O` (stereo unspecified)?
mHTT CaM bind: 26.9; Pf apPOL inh: -6.2

What do the screens show for `O=C(C=Cc1ccc([N+](=O)[O-])cc1)c1cc2ccccc2oc1=O`?
mHTT CaM bind: 1.6; Pf apPOL inh: 0.9

How did COc1ccccc1C1CC(c2cc(F)ccc2O)=NN1 (stereo unspecified) do in these assays?
mHTT CaM bind: 40.0; Pf apPOL inh: -1.1

Results for COc1ccc(CCC(=O)Nc2ccc(N(C)C)cc2)cc1 ?
mHTT CaM bind: 40.6; Pf apPOL inh: 2.3

How did CCCC1CCC2(CCCN2CCOC(=O)Nc2ccccc2)CC1 (stereo unspecified) do in these assays?
mHTT CaM bind: 2.9; Pf apPOL inh: -2.1

How did CCN1C(=O)CC(N2CCC(C(N)=O)(N3CCCCC3)CC2)C1=O (stereo unspecified) do in these assays?
mHTT CaM bind: 0.0; Pf apPOL inh: -0.9

What do the screens show for `COc1ccc(C=C2Oc3cc(OCCN4CCCCC4)ccc3C2=O)cc1`?
mHTT CaM bind: 1.8; Pf apPOL inh: -5.0
